# HepG2 viability: kills HepG2 cells in TGF-b inhibitor counter-screen; HepG2 CAGA-GFP viability, ATP luminescence, 18 h; Potency, µM (doses to about 46.1 µM), actives largely listed as cytotoxic; 410,000 compounds, 0.76% hits; AID 588856
#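 CellTiter-Glo luminescence gave cytotoxicity after 18 hours at 37 degrees C. The cells were HepG2 CAGA-GFP in 1% FBS DMEM, stimulated with 500 pg/mL TGF-beta after compound addition. %Activity was normalised to no-cell wells (complete cell-killing) and DMSO (no toxicity), and curves were fitted and classified.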
# IL1B secr inh: inflammasome signaling inhibition, IL-1 beta readout; THP-1 LPS/ATP IL-1B secretion, AlphaLISA, 16 h; active compounds read low; activity change, % at 57.5 µM; 360,000 compounds, 4.7% hits; AID 743279; in the data active means activity change below about -50%; inconclusive means mostly about -30% to -49%
#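 THP-1 cells pretreated 1 hr with compounds (up to 57.5 uM final), then stimulated with LPS (250 ng/mL final) plus ATP (1.25 mM final); secreted IL-1B measured by AlphaLISA after 16 hr, decreased signal indicating inhibition.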
# TGFb SMAD3 inh: TGF-b pathway inhibition | HepG2 CAGA-GFP TGF-b/SMAD3 reporter, GFP fluorescence, 18 h; TGF-beta stimulated, 500 pg/mL final | Potency, µM (top dose mostly 46.1 µM), actives largely listed as inhibitors | 410,000 compounds, 1.2% hits | AID 588855; further: nearly all actives have a fitted effect of over 65% in size
#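 Inhibition of TGF-beta-driven CAGA-GFP reporter expression in HEPG2 cells is measured by cellular GFP fluorescence after 18 h stimulation with 500 pg/mL recombinant TGF-beta in 1% FBS medium at 37 degrees C.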
# DT40 TDP1 CPT: growth inhibition of DT40 Tdp1-/-;hTDP1 cells with camptothecin (screen for TDP1 inhibitors); chicken DT40 Tdp1-/-;hTDP1 cells + 20 nM CPT, ATP luminescence, 48 h; Potency, µM (highest dose often 46.2 µM), most hits filed as inhibitors; 420,000 compounds, 12% hits; further: nearly all actives have a fitted effect of over 55% in size
#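 Cell growth measured by CellTiter-Glo luminescence after a minimum 48 h, 37 C compound exposure with 20 nM CPT in Tdp1-knockout DT40 cells stably expressing hTDP1, seeded 400/well; qHTS titration format.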
# DT40 TDP1 no CPT: qHTS for Inhibitors of human tyrosyl-DNA phosphodiesterase 1 (TDP1): qHTS in cells in absence of CPT; DT40 Tdp1-/- hTDP1 cells, no CPT, ATP luminescence, 48 h; Potency, µM (highest dose often 46.2 µM), usual class: inhibitors; 420,000 compounds, 15% hits; AID 686978, 2013; further: nearly all actives have a fitted effect of over 55% in size
#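 Chicken DT40 Tdp1-/- cells complemented with human TDP1, screened without camptothecin (DMSO vehicle only), 400 cells/well. Compounds pin-transferred, cells incubated at 37 °C for at least 48 hr. Growth read as ATP-dependent luminescence (CellTiter-Glo, 30 min at RT).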
# TDP1 inh: TDP1 (human) enzyme inhibition; recombinant TDP1, AlphaScreen DNA substrate cleavage; AID 485290; 350,000 compounds, 0.28% hits; Potency, µM (top dose mostly 130 µM), actives largely listed as inhibitors; further: nearly all actives have a fitted effect of over 40% in size
# Target sequence (Q9NUW8 whole entry, looked up): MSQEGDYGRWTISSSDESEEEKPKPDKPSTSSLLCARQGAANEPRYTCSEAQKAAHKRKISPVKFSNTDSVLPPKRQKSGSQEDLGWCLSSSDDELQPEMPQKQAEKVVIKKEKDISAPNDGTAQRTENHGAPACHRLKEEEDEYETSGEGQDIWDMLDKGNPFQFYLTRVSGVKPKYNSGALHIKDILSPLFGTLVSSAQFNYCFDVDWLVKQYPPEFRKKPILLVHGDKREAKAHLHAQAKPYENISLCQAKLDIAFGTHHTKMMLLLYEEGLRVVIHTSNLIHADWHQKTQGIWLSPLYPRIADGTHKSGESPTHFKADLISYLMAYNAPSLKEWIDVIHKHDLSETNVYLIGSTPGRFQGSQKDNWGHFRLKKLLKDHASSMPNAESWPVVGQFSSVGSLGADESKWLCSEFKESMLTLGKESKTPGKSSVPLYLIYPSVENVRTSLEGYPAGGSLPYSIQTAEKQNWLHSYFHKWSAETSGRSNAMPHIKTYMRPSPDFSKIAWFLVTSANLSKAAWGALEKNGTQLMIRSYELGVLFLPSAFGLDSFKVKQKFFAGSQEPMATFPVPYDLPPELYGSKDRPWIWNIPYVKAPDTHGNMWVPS
#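 Recombinant human Tdp1 (E. coli-expressed, 1 nM final) preincubated with compounds 15 min at room temperature, then 5'-biotin/3'-phosphotyrosine-FITC DNA substrate (15 nM final) added for 5 min. AlphaScreen beads (10 ug/ml final) added 10 min; cleavage lowers signal.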
# Hits are given with their value; . = inactive; ? = inconclusive; / = no result shown; [ ] = another dose, or the depositor's remark. In the library only some 18% were active in any assay of this set; here they are far more common. Unless noted, the call rests on the fitted dose curve; in most records, active means well fitted curve in the direction sought with a large enough effect; inconclusive means small, poorly fitted or top-dose-only effect, or another doubt; inactive means no such curve, though single readings can be large; an effect the other way counts as inactive or inconclusive.
SMILES,HepG2 viability,IL1B secr inh,TGFb SMAD3 inh,DT40 TDP1 CPT,DT40 TDP1 no CPT,TDP1 inh
COc1ccc(NC(=O)CN(C)C(=O)c2ccc3c(c2)CC(c2ccccc2)OC3=O)cc1 (centres undefined),.,.,.,25.9µM,16.4µM,/
O=C(Nc1ccc(N2CCOCC2)c(F)c1)c1cccs1,.,?,.,.,.,.
C=C[C@@]1(C)CC(=O)[C@@]2(O)[C@@]3(C)[C@@H](O)CCC(C)(C)[C@@H]3[C@H](OC(=O)CCN(C)C)[C@H](OC(C)=O)[C@@]2(C)O1,/,/,/,?,?,.
CC1CCC(NC(=O)CCc2cn(Cc3ccccc3Cl)c3ccccc23)CC1 (centres undefined),.,/,16µM,?,?,.
O=C(NCC(c1ccco1)S(=O)(=O)c1cccs1)c1c(F)cccc1F (centres undefined),.,/,?,?,?,.
CCN1CCN(C(=O)NC2CC(=O)N(c3ccc(OC)cc3)C2)CC1 (centres undefined),.,-68.9,.,.,.,.
c1ccc(-c2nnc(C(c3ccccc3)c3ccccc3)o2)cc1,.,.,?,25.9µM,18.4µM,.
CCN(CC)c1nc2c3c(nc4c(c3c1C#N)CC(=O)N4c1ccc(Cl)cc1)NC(C)=N2,.,.,.,?,18µM,.
COC(=O)c1c(C)[nH]c(C)c1C(=O)c1ccccc1Cc1ccccc1,.,.,.,40.1µM,7.31µM,.
COc1cccc(/C=N\n2c(C)nnc2C)c1OC,.,.,.,.,.,.
CNS(=O)(=O)c1cccc(C(=O)OCC(=O)N2CCCC2)c1,.,.,.,.,.,/
Cc1ncsc1CCC(=O)N1CCCC(Nc2ccc(F)c(F)c2)C1 (centres undefined),.,.,.,13µM,?,.
COc1ccc(C(=O)NC(CCSC)C(=O)N2CCCCCC2)cc1 (centres undefined),.,.,.,.,.,.[0.0935 µM]
COc1ccccc1Cn1ccn(Cc2c(F)cccc2Cl)c(=O)c1=O,.,/,?,?,?,.
C=CCn1c(-c2ccccn2)n[nH]c1=S,.,.,.,.,.,/
COc1cccc(C2NC(=S)NC(C)=C2C(=O)c2ccccc2)c1OC (centres undefined),.,.,.,?,10µM,.
CCn1nnc2cc(C(=O)Nc3cc(C)ccc3C)ccc21,.,/,.,?,?,.
CCOC(=O)C1CCN(CC(=O)Nc2ccc(S(=O)(=O)N3CCC(C)CC3)cc2)CC1,.,.,.,?,21µM,/
c1ccc(Cn2nnc3c(N4CCc5ccccc54)ncnc32)cc1,.,.,.,.,.,.
COc1cc(OC)cc(C(=O)N2CCC(C(=O)NCCc3ccccc3)CC2)c1,.,.,.,7.3µM,7.3µM,/
O=[N+]([O-])c1ccc2[nH]c(O)c(N=NC(=S)NCC3CCCO3)c2c1 (centres undefined),.,.,.,?,15µM,.
CCOc1cc(/C=N/NC(=O)C(=O)N/N=C/c2ccc(O)c(OCC)c2)ccc1O,.,.,.,.,.,/
CCCn1c(N)c(C(=O)CSc2nc3ncc(Cl)cc3[nH]2)c(=O)n(C)c1=O,.,.,.,.,.,28µM
Cc1ccc(NC(=O)CCc2c(C)nc3cc(-c4ccccc4)nn3c2C)cc1F,.,/,.,?,?,.
COc1cc2c(cc1OC)[C@@H]1C(=O)c3ccc4c(c3O[C@@H]1CO2)C=CC(C)(C)O4,/,/,/,0.15µM,0.106µM,.
SMILES,HepG2 viability,IL1B secr inh,TGFb SMAD3 inh,DT40 TDP1 CPT,DT40 TDP1 no CPT,TDP1 inh
CCOc1ccc(C(=O)CCC(=O)N2CCC(C(=O)OC)CC2)cc1,.,.,.,.,.,/
COc1cc(CNc2ncnc3c2ncn3[C@H]2CN(Cc3ccc(Cl)cc3)C[C@@H](CO)O2)cc(OC)c1OC,.,.,.,23µM,16µM,/
COc1ccc(C(=O)N2CCN(C3CCC(c4ccccc4)CC3)CC2)cc1OC (centres undefined),.,.,.,20.6µM,14.6µM,.
COc1ccc(C(=O)NCCn2cc(SCC(=O)NCC3CCCO3)c3ccccc32)cc1 (centres undefined),.,.,.,.,.,.
COc1cc(/C=N/NC(=O)Cn2nc([N+](=O)[O-])cc2C)cc(Br)c1OCc1ccccc1,.,.,?,25.9µM,?,.
CC1CCCCN1C(=O)CSc1nc2ccsc2c(=O)n1Cc1ccccn1 (centres undefined),.,.,.,?,?,.
COc1ccc(-c2cn(-c3ccc(Cl)cc3)c3[n+]2CCCCC3)cc1,.,?,.,2.3µM,2.6µM,.
C[C@H](CO)N1C[C@H](C)[C@H](CN(C)S(=O)(=O)c2ccccc2)Oc2c(NS(C)(=O)=O)cccc2C1=O,.,.,.,.,.,.
O=C(N/N=C/c1cccc(O)c1)c1ccc(COc2cccc3cccnc23)cc1,.,.,.,.,?,.
CCN1CCCC1CNCC(O)COc1ccc(C(C)(C)C)cc1C (centres undefined),.,?,.,6.5µM,5.8µM,?
CCCS(=O)(=O)N1CCCC(C(=O)NCCc2ccc(Cl)cc2)C1 (centres undefined),.,.,.,.,?,.
C=CCN1C=C2C(=O)C(C)(OC(=O)c3ccco3)C(=O)C(C=C)=C2C=C1C1CC1 (centres undefined),/,/,/,/,/,.[21 µM]
O=C(Nc1ccccc1N1CCOCC1)c1cccc2ccccc12,.,.,.,?,.,/
CCCNc1nc(NCc2ccccc2OC)c2cnn(C)c2n1,.,/,.,15µM,13µM,.
Cc1ccc(OCC(=O)Nc2ccc(S(=O)(=O)N3CCOCC3)cc2)c(Br)c1,.,.,.,?,?,.
